HCV inh: inhibitors of hepatitis C virus infection. Potency, µM (series often up to 41.8 µM), usual class: inhibitors. hit rate 3.4% among 340,000. Huh7.5.1 HCVcc-Cre infection, luciferase reporter, 44 h. AID 651820; active = well fitted inhibition curve with a large enough effect; inconclusive = small, poorly fitted or top-dose-only effect, or another doubt; inactive = no such curve, though single readings can be large or run the other way
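Reporter virus HCVcc-Cre (~0.5 moi) infects cells exposed to compound; seeding density 1,000 cells/well with 4 h settling beforehand. Luminescence, 15 sec read, taken 44 h post-infection following a 15 min RT substrate incubation.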
HCMV antiviral: human cytomegalovirus inhibition. HFF cells, HCMV-luciferase reporter, 72 h; active compounds read low. activity change, negative = inhibition, % at 57.5 µM. hit rate 4.5% among 410,000; in the data active = activity change below about -60%; inconclusive = no clear call, values can overlap the other calls; inactive = above about -39%
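Two compound doses tested in HFFs infected with HCMV-luciferase, MOI 1 PFU/cell, 72 h at 37C. Lysate luminescence read with OneGlo; data normalized against buffer-only and 10uM Salinomycin inhibitor controls.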
Lassa entry inh: Lassa virus entry inhibition. Lassa virus pseudotype entry inhibition, cell reporter. Potency, µM (series often up to 37.9 µM), most hits filed as inhibitors. hit rate 1.2% among 300,000. AID 540256; calls by dose curve; tested in HEK293 cells; note: nearly all actives have a fitted effect of over 50% in size
MARV entry inh: Marburg virus entry inhibition. hit rate 1.8% among 300,000. AID 540276. Marburg virus pseudotyped entry inhibition, cell reporter. Potency, µM (titrated, usually from 37.8 µM), hits mostly inhibitors; calls by dose curve; tested in HEK293 cells
SARS PLP yeast: inhibitors of SARS-CoV papain-like protease in yeast. Potency, µM (highest dose often 32.9 µM), usual class: activators. S. cerevisiae expressing SARS-CoV PLpro, growth rescue. hit rate 0.19% among 330,000; calls by dose curve; note: nearly all actives have a fitted effect of over 55% in size
FMDV inh: blocks foot and mouth disease virus; FMDV antiviral cell-based qHTS; Potency, µM (highest dose often 57.9 µM), usual class: inhibitors; hit rate 1.2% among 410,000; AID 1159524; calls by dose curve; tested in HEK293T cells; note: read-out not given here; nearly all actives have a fitted effect of over 45% in size
Hits are given with their value; – = inactive; ? = inconclusive; · = not tested or not shown. Only some compounds are listed: those with a hit (about 8% of all), similar ones and a draw of the others.

SMILES	HCV inh	HCMV antiviral	Lassa entry inh	MARV entry inh	SARS PLP yeast	FMDV inh
CCN1C(=O)N/C(=C/c2ccc(C)o2)C1=O	–	–	–	–	–	–
CSc1ccc(CNC(=O)C2CCCN(S(=O)(=O)N(C)c3ccc(F)cc3)C2)cc1 (stereo unspecified)	·	-61	·	–	·	?
COc1cnc(SC)nc1Nc1ccc(C#N)cc1	22µM	–	·	·	–	–
CC(C)Cn1cc(NC(=O)NCc2ccccc2)c2ccccc2c1=O	·	–	?	·	·	–
CSC(=Nc1ccccc1)N=C(SCc1ccccc1)N(C)C	?	-101.4	12.6µM	?	·	?
Cc1ccc2c(c1)sc[n+]2Cc1ccccc1	10µM	–	–	?	–	–
CCC(=O)N1CCc2cc(Br)cc(S(=O)(=O)CCC(=O)N3CCN(c4cc(C)ccc4C)CC3)c21	·	–	–	?	·	–
CSc1ccc(Cn2c(C)c(C(=O)NCc3ccc(F)cc3)sc2=O)cc1	·	–	·	·	·	?
Cc1ccc2nc(SCC(=O)N3CCC4(CC3)CC4C(=O)Nc3ccc(F)c(F)c3)[nH]c2c1 (stereo unspecified)	·	·	·	·	·	–
O=C(NCCc1cccs1)c1ccc(Cn2c(SCc3ccccc3)nc3cccnc32)cc1	·	–	–	·	·	–
C/C(=N\NC(=O)c1ccc(Cn2cc(Br)cn2)o1)c1ccc(NC(=O)c2ccoc2C)cc1	7.08µM	–	–	?	–	–
Cn1c2c(c(=O)n(C)c1=O)NC1(N2)C(=O)Nc2ccccc21 (stereo unspecified)	–	–	·	·	–	–
Cc1ccc(C(=O)NCCc2nnc3n2CCN(C(=O)c2ccnc(Cl)c2)CC3)cc1	·	·	·	·	·	–
CC1CN=C(N(C(=S)Nc2ccccc2)c2cccc(C(F)(F)F)c2)S1 (stereo unspecified)	–	–	–	?	–	–
CCOC(=O)N1CCc2c(sc(NCc3cccc(F)c3)c2C(=O)Nc2ccc(OC)cc2OC)C1	·	-87.5	?	·	·	–
Cc1cc(OC(F)F)ccc1NC(=O)Nc1ccc([N+](=O)[O-])cc1	?	-79.4	?	?	–	–
COC(=O)c1nnn(-c2ccccc2)c1N	?	–	–	?	–	–
CC(=O)OCC(=O)Nc1ccc([N+](=O)[O-])cc1Cl	–	–	–	?	–	–
Cc1nc2ccc(Br)cc2c2c1CC(CO)O2 (stereo unspecified)	–	–	·	·	–	–
COc1ccc(NC(=O)C2CCCN(C(=O)c3ccc(Cl)cc3)C2)cc1Cl (stereo unspecified)	?	-73	·	·	–	–
COc1cc(OC)c2nc(-c3cc4c(c(OC)c3)OCCN(C(=O)C(C)c3n[nH]c(=O)c5ccccc35)C4)cc(C)c2c1 (stereo unspecified)	·	·	·	·	·	–
CCOc1ccc(NC(=O)N2CCN(c3ccc(Cl)c(Cl)c3)CC2)cc1	·	–	–	–	·	–
CCN(Cc1ccccc1)S(=O)(=O)c1cc(C(=O)NC(C)C2CC3CCC2C3)ccc1OC (stereo unspecified)	11µM	-88	3.2µM	?	–	–
CSc1ccc(CC2C(=O)Nc3ccccc32)cc1 (stereo unspecified)	·	?	?	–	·	–
O=S(=O)(NCc1ccncc1)c1ccc(S(=O)(=O)NCC2CCCO2)cc1 (stereo unspecified)	13µM	–	?	?	–	·
SMILES	HCV inh	HCMV antiviral	Lassa entry inh	MARV entry inh	SARS PLP yeast	FMDV inh
CCCN1CCc2cc(O)cc3c2C1Cc1ccc(O)c(O)c1-3 (stereo unspecified)	·	·	·	35µM	·	–
CCN(Cc1ccccc1)C(=O)c1c(C)oc2ncn(C)c(=O)c12	·	–	?	·	·	–
CN(CC(=O)Nc1cccc(S(=O)(=O)N2CCCC2)c1)CC(=O)Nc1ccc(Cl)c(C(F)(F)F)c1	17.8µM	-64.4	?	?	–	–
O=C(NC12CC3CC(CC(C3)C1)C2)c1cc([N+](=O)[O-])ccc1N1CCOCC1	?	–	–	?	–	–
CCCNS(=O)(=O)c1ccc(OCC(=O)N2CCN(Cc3ccc4c(c3)OCO4)CC2)c(C)c1	7.9µM	?	?	?	–	–
O=C(c1cnn2c1NC(c1ccc(Br)cc1)CC2C(F)(F)F)N1CCN(C23CC4CC(CC(C4)C2)C3)CC1 (stereo unspecified)	–	–	–	16µM	–	?
CC(C)c1ccc(N2C(=O)/C(=C/N(C)C)SC2=S)cc1	–	-60.1	·	·	–	–
O=C(c1cnn2c1NC(c1ccc(Br)cc1)CC2C(F)(F)F)N1CCN2CCCC2C1 (stereo unspecified)	?	–	?	?	–	–
CN(C)S(=O)(=O)c1ccc2c(c1)N(CC(=O)Nc1ccc(OC(F)(F)F)cc1)C(=O)CS2	·	–	–	·	·	–
NC1=NC(=O)C(Cc2cc(Cl)ccc2Cl)S1 (stereo unspecified)	–	–	–	–	–	–
